In assay [1] the target is T1, CDK3/cyclin E (Homo sapiens) (UniProt P24864+O96020+Q00526). The note with it: at 1 µM.
The target in assay [2] is T1, CDK3/cyclin E (Homo sapiens). The note with it: at 10 µM.
Assay [3] has as its target T2, Cyclin-dependent kinase 5/CDK5 activator 1 (Homo sapiens) (UniProt Q00535+Q15078). The note with it: at 1 µM.
For assay [4], the target named is T2, Cyclin-dependent kinase 5/CDK5 activator 1 (Homo sapiens). The note with it: at 10 µM.
Assay [5] concerns the target T3, CDK6/cyclin D3 (Homo sapiens) (UniProt P30281+Q00534). The note with it: at 1 µM.
Assay [6] deals with T3, CDK6/cyclin D3 (Homo sapiens). The note with it: at 10 µM.
In assay [7] the target is T4, CDK9/cyclin T1 (Homo sapiens) (UniProt O60563+P50750). The note with it: at 1 µM.
The target in assay [8] is T4, CDK9/cyclin T1 (Homo sapiens). The note with it: at 10 µM.
Assay [9] deals with Serine/threonine-protein kinase Chk2 (Homo sapiens) (UniProt O96017). The note with it: at 10 µM.
Sequence of Serine/threonine-protein kinase Chk2 (Homo sapiens) (O96017 whole entry, canonical isoform): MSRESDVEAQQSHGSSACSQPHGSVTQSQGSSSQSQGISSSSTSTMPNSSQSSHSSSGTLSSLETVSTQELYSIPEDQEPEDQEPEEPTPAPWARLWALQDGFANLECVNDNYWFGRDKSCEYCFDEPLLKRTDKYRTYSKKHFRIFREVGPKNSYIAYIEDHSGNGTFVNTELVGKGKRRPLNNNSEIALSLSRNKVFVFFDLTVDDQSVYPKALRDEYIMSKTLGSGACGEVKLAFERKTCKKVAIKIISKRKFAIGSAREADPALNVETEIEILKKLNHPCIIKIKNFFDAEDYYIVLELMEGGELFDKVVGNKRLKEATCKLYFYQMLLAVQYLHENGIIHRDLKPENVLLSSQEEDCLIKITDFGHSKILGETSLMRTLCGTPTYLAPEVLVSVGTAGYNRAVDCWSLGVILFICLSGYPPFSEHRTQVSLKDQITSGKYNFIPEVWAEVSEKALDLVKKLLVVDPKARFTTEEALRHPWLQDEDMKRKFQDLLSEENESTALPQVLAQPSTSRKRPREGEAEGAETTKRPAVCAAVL
The target of assay [10] is Casein kinase I isoform gamma-1 (Homo sapiens) (UniProt Q9HCP0). The note with it: at 1 µM.
Sequence of Casein kinase I isoform gamma-1 (Homo sapiens) (Q9HCP0 whole entry, looked up, canonical isoform): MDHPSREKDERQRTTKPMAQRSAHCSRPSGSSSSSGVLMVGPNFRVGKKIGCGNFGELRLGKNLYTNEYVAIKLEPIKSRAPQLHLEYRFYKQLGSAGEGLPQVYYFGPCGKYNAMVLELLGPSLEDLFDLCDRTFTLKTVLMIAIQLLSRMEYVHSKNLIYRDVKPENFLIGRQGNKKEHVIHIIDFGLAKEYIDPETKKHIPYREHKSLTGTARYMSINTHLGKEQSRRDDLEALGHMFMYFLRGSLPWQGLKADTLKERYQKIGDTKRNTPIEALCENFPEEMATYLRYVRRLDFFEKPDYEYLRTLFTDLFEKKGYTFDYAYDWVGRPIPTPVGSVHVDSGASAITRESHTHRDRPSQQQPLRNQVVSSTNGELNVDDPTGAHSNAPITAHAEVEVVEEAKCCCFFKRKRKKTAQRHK
For assay [11] the target is unchanged. The note with it: at 10 µM.
The target in assay [12] is Casein kinase I isoform delta (Homo sapiens) (UniProt P48730). The note with it: at 1 µM.
Sequence of Casein kinase I isoform delta (Homo sapiens) (P48730 whole entry, looked up, canonical isoform): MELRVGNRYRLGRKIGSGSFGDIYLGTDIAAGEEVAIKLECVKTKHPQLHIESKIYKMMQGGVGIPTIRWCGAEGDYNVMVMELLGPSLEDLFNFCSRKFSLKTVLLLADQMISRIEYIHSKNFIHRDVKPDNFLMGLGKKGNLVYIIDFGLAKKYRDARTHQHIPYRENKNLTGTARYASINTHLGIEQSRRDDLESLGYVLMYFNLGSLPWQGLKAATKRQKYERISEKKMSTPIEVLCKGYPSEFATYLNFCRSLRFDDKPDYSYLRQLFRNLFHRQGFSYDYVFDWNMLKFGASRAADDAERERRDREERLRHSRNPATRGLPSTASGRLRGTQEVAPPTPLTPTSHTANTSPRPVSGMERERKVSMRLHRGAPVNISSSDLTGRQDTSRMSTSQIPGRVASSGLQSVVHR
The target is the same in assay [13]. The note with it: at 10 µM.
Assay [14] deals with T2, Cyclin-dependent kinase 5/CDK5 activator 1 (Homo sapiens). The note with it: at 10 µM. This is another data set of the same source.
For assay [15] the target is unchanged. The note with it: at 1 µM. The source holds these as a separate data set.
The target of assay [16] is T5, Cyclin-dependent kinase 7/ cyclin H (Homo sapiens) (UniProt P51946+P50613). The note with it: at 1 µM.
In assay [17] the target is T5, Cyclin-dependent kinase 7/ cyclin H (Homo sapiens). The note with it: at 10 µM.
Assay [18] has as its target T6, Serine/threonine-protein kinase Chk1 (Homo sapiens) (UniProt O14757).
T6 sequence (whole entry): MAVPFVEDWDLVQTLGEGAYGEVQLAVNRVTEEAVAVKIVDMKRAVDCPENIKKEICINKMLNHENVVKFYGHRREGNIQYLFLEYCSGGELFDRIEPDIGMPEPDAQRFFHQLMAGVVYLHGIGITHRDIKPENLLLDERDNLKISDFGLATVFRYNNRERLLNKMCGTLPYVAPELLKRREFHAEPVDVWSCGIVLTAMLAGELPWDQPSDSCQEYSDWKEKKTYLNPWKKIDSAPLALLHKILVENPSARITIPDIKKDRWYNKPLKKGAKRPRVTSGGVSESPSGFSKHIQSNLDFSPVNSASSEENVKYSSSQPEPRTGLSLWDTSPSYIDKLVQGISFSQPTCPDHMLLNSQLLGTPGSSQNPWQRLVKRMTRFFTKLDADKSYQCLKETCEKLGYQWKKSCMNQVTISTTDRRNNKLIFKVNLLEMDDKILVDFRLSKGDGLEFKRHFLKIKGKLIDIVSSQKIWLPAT
The note with it: at 1 µM.

For assay [19], the target named is T6, Serine/threonine-protein kinase Chk1 (Homo sapiens). The note with it: at 10 µM.
Assay [20] has as its target Serine/threonine-protein kinase Chk2 (Homo sapiens) (UniProt O96017). The note with it: at 1 µM.

T1 sequence (O96020 whole entry, looked up): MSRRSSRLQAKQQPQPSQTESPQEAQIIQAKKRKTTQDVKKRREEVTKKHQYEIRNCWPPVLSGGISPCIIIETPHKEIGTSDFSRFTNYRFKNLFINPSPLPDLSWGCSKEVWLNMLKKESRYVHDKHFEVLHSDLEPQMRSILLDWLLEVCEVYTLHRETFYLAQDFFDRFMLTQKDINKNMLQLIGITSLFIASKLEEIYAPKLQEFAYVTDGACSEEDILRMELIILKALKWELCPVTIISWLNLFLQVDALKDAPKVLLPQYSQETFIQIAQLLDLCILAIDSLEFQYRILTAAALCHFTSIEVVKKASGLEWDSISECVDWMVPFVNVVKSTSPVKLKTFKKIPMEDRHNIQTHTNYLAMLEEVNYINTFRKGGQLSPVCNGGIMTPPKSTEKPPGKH
T1 sequence (P24864 whole entry, looked up): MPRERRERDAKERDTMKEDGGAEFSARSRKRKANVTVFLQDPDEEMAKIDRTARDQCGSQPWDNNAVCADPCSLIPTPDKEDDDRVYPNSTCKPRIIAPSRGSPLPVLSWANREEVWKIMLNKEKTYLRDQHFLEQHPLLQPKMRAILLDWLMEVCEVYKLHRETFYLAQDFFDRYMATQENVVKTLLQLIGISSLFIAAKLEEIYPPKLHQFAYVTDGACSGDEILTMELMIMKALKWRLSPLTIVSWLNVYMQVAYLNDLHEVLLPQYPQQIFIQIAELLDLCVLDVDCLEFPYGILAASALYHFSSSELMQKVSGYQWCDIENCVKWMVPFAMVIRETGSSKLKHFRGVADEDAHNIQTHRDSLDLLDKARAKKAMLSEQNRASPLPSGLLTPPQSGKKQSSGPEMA
T1 sequence (Q00526 whole entry, looked up): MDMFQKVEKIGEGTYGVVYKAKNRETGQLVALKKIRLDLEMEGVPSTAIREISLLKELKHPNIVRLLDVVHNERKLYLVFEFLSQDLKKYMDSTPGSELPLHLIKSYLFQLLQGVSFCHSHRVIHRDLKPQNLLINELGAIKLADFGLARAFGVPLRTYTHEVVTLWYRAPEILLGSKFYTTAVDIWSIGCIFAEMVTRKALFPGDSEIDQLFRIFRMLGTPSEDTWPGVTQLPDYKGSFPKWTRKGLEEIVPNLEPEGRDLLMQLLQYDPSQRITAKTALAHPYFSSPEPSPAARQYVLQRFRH
T2 sequence (Q00535 whole entry): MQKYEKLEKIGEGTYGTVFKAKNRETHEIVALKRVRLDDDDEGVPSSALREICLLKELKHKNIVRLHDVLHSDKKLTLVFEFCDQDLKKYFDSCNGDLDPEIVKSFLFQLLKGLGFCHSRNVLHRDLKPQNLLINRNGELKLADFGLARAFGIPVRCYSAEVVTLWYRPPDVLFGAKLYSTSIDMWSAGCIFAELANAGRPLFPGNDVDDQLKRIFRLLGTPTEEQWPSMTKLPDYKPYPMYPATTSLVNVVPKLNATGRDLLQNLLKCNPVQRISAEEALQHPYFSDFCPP
T2 sequence (Q15078 99-307 partner limits assumed): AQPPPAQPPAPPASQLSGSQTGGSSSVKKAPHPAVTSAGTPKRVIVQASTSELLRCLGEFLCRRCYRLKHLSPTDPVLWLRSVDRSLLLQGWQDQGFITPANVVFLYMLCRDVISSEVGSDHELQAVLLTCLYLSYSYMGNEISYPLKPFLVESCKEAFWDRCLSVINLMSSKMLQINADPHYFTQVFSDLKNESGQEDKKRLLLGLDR

On to `O=C(NC(NC(=S)Nc1ccc(F)c([N+](=O)[O-])c1)C(Cl)(Cl)Cl)C(c1ccccc1)c1ccccc1` (configuration not stated), for which the residual activity in [1] is 100%; in [2], 93%; in assay [3] it was 98%; in assay [4], 83%; in assay [5], 97%; in assay [6], 94%. Besides, the residual activity in assay [7] worked out at 101%; in assay [8], 95%; in assay [9] it was 82%; in assay [10] it was 94%; in [11], 55%; in [12] it was 45%. Moreover, the residual activity in assay [13] is 64%.

For the compound `NC(=O)Nc1sc(-c2ccc(F)cc2)cc1C(N)=O`, the residual activity was determined as 73% in assay [1]; 43% in [2]; 70% in assay [3]; 33% in [14]; 81% in [15]; 33% in assay [4]. Moreover, the residual activity in [5] was found to be 78%; in assay [6] it was 33%; in assay [16], 87%; in assay [17], 61%; in assay [7], 89%; in [8], 42%. Moreover, the residual activity in assay [18] was 37%; in [19], 7%; in assay [20], 34%; in assay [9] it was 4%; in [10] it was 104%; in assay [11] it was 71%. Besides, the residual activity in assay [12] amounted to 71%; in assay [13], 31%.

On to `c1ccc(-c2cnc(Nc3ccc(OCCN4CCCC4)cc3)s2)cc1`, for which the residual activity in [1] stood at 81%; in assay [2] it was 43%; in [3], 64%; in assay [14] it was 17%; in assay [15] it was 71%; in assay [4], 25%. For the same compound, the residual activity worked out at 38% in assay [5]; 6% in [6]; 70% in assay [16]; 39% in assay [17]; 26% in assay [7]; 4% in [8]. Moreover, the residual activity in assay [12] was found to be 81%; in assay [13], 54%.

In the case of `CC(C)c1nn(-c2c(Cl)cccc2Cl)c2nc(Cc3ccc(OCCO)cc3)[nH]c(=O)c12`, the residual activity in [1] is -1%; in assay [2], -1%; in [3] it was 0%; in assay [14], -1%; in assay [15] it was -1%; in assay [4] it was -1%. The residual activity in assay [5] amounted to 43%; in assay [6], 9%; in [16] it was 15%; in assay [17], 1%; in assay [7], 2%; in assay [8], 0%. The residual activity came out at 93% in [18]; 95% in assay [19]; 91% in assay [20]; 80% in assay [9]; 74% in assay [10]; 89% in [11]. Further, the residual activity was 79% in [12] and 53% in [13].

On to `O=C1NC(=O)C(c2cn(CCCO)c3ncccc23)=C1c1cnccn1`, for which the residual activity in assay [1] turned out to be 93%; in [2], 70%; in [3] it was 73%; in assay [14], 51%; in assay [15], 90%; in assay [4], 61%. The residual activity in assay [16] stood at 71%; in assay [17], 54%; in assay [7], 89%; in assay [8], 82%; in assay [20], 88%; in [9], 79%. Further, the residual activity came out at 93% in assay [10], 90% in assay [11], 79% in [12] and 79% in assay [13].

Take `CSc1nc(-c2ccc(F)cc2)c(-c2ccnc(NC(C)c3ccccc3)c2)[nH]1` (configuration not stated): the residual activity in [1] turned out to be 93%; in assay [2], 84%; in [14], 101%; in [16], 100%; in assay [17], 67%; in assay [7], 96%. The residual activity in assay [18] is 95%; in [19], 78%; in [20], 5%; in [9] it was 3%; in assay [10], 62%; in assay [11], 11%. For the same compound, the residual activity in assay [12] came to 35%; in assay [13], 9%.

On to `COc1cc2c(cc1OC)-c1n[nH]c(Nc3cccc(F)c3)c1C2`, for which the residual activity in assay [1] was 78%; in assay [2], 46%; in assay [3], 82%; in assay [14], 53%; in assay [15], 81%; in [4], 61%. The residual activity in [5] was 76%; in assay [6] it was 71%; in assay [16], 83%; in [17], 75%; in assay [7], 99%; in assay [8], 50%. In addition, the residual activity amounted to 72% in assay [18]; 75% in assay [19]; 82% in [20]; 70% in [9]; 73% in assay [11]; 76% in assay [12]. In assay [13], the residual activity amounted to 39%.

Take `N#C/C(=C1/Nc2ccccc2S1)c1ccnc(NCCc2cccnc2)n1`: the residual activity amounted to 84% in assay [1]; 44% in [2]; 74% in assay [3]; 54% in [14]; 88% in [15]; 49% in [4]. For the same compound, the residual activity in assay [5] was 100%; in assay [6], 63%; in assay [16], 80%; in assay [17], 54%; in [7] it was 8%; in assay [8], 3%. The residual activity was 97% in assay [18]; 84% in [19]; 80% in assay [20]; 48% in assay [9]; 77% in assay [10]; 29% in assay [11]. Also, the values for the residual activity in assay [12] and in [13] were 52% and 8%, respectively.

As to `CN(C)S(=O)(=O)c1ccc2c(c1)/C(=C/c1cc3c([nH]1)CCCC3)C(=O)N2`, the residual activity in assay [1] was found to be 87%; in [2], 83%; in assay [3], 90%; in assay [14], 98%; in assay [15], 90%; in assay [4] it was 87%. The residual activity was 96% in [5]; 87% in [6]; 25% in [16]; 16% in assay [17]; 92% in [7]; 93% in assay [8]. Also, the residual activity in assay [18] turned out to be 77%; in [19] it was 73%; in [20], 35%; in assay [12], 92%; in [13], 71%.

Regarding `Nc1ncnc2c1c(-c1ccc(Oc3ccccc3)cc1)cn2C1CCCC1`, the residual activity in [1] came to 90%; in assay [2] it was 81%; in [3], 78%; in assay [14], 58%; in assay [15], 80%; in assay [4] it was 76%. Moreover, the residual activity was 85% in assay [5]; 66% in [6]; 78% in assay [16]; 95% in [17]; 99% in assay [7]; 96% in assay [8]. In addition, the residual activity in assay [18] came out at 83%; in assay [19], 113%; in assay [20] it was 79%; in assay [9], 24%; in assay [10], 88%; in [11], 73%. The residual activity was determined as 56% in assay [12] and 8% in [13].

Regarding `COc1cc2nccc(Oc3ccc(NC(=S)NC(=O)c4ccccc4C)cc3)c2cc1OC`, the residual activity in [1] was found to be 89%; in assay [2] it was 74%; in [3], 85%; in assay [14], 86%; in [15], 97%; in assay [4], 86%. The residual activity in assay [5] was 78%; in [6], 77%; in assay [16] it was 75%; in assay [17] it was 87%; in assay [7] it was 92%; in assay [8], 89%. In addition, the residual activity in [18] worked out at 83%; in [20] it was 48%; in [9], 23%; in assay [10] it was 91%; in [11], 63%; in assay [12], 85%. Also, the residual activity in [13] was found to be 62%.

As to `O=C1NC(=O)C(c2cn(CCCn3ccnc3)c3ccccc23)=C1Nc1ccccc1`, the residual activity was determined as 51% in [1]; 13% in assay [2]; 64% in [3]; 20% in assay [14]; 71% in assay [15]; 24% in [4]. In addition, the residual activity in assay [5] came out at 82%; in [6], 68%; in [16] it was 77%; in assay [17], 64%; in assay [7] it was 14%; in assay [8] it was 3%. The residual activity in [18] is 75%; in [19], 37%; in assay [13] it was 75%.
